Laboratory results as given in the supplement of paper PMC4166925.
± gives the standard deviation of the averaged measurements. Whole data set: some 33,000 sequences, median “E-score (dimensionless, -0.5 to 0.5)” near -0.049, cut for the highest 2% near 0.37. Only a selection was taken, and the highest values are over-represented in it overall.

Each sequence was assayed on T1, PmTbr T-box DNA-binding domain (GST fusion) (assay: PBM E-score of 8-mer (E-score (dimensionless, -0.5 to 0.5)); Tbr is Tbrain of the sea star Patiria miniata (Pm) or the sea urchin Strongylocentrotus purpuratus (Sp); higher = stronger binding preference). Details: the construct has about 5 more residues each side.
T1 sequence: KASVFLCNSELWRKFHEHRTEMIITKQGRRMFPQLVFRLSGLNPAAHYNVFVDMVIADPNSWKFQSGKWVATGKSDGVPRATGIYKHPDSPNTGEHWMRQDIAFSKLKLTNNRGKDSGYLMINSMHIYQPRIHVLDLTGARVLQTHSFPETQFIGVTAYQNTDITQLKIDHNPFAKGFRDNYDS
Method in brief: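 Universal Agilent oligonucleotide arrays, made double-stranded by primer extension, were incubated with 200 nM GST-fused Tbr T-box DNA-binding domain in PBS (pH 7.5). The protein was expressed in BL21 E. coli at 20 °C and purified by glutathione affinity chromatography. After scanning and quantification, the Universal PBM Analysis Suite assigned an enrichment E-score to each ungapped 8-mer, averaged over duplicate arrays.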

| Sequence | PBM E-score of 8-mer |
| --- | --- |
| CCCCTCCG | 0.137 ± 0.019 |
| GAGTGCCA | 0.242 ± 0.0057 |
| ACACTTCG | 0.427 ± 0.0093 |
| CCCGATTA | 0.0524 ± 0.024 |
| AGTGTAAA | 0.287 ± 0.081 |
| GTTCCGGA | -0.29 ± 0.027 |
| AACCTTGC | 0.060455 ± 2.1e-05 |
| ATGTGTTC | 0.156 ± 0.025 |
| GTGACGAA | 0.371 ± 0.014 |
| GGAAACCA | -0.1389 ± 0.00081 |
| ACCCCCTC | -0.00817 ± 0.062 |
| ACTAGCAA | 0.00762 ± 0.0026 |
| CGTCACAC | 0.433 ± 0.017 |
| CAGCACCA | 0.0936 ± 0.032 |
| AACACGAT | 0.291 ± 0.018 |
| GCAGGGGC | -0.193 ± 0.12 |
| ATCAACGG | -0.182 ± 0.042 |
| GACCTCTC | -0.109 ± 0.026 |
| ACACGTTA | 0.3709 ± 0.0015 |
| CTGCCACA | 0.226 ± 0.014 |
| ACTTGTTG | 0.332 ± 0.018 |
| ACCTAGTG | 0.223 ± 0.013 |
| AAGGGATT | -0.212 ± 0.11 |
| CGGTGACG | 0.179 ± 0.047 |
| AGTATGCG | -0.0996 ± 0.096 |

| Sequence | PBM E-score of 8-mer |
| --- | --- |
| ACCACCTG | 0.262 ± 0.056 |
| ACATTTGA | 0.038 ± 0.044 |
| ACGAAACG | 0.16 ± 0.01 |
| GGCATTAC | -0.165 ± 0.0079 |
| AGTGTCGA | 0.4188 ± 0.0041 |
| TGGCTGAA | -0.23 ± 0.083 |
| TGTGCAAA | 0.197 ± 0.043 |
| AACCTATA | -0.0111 ± 0.13 |
| GGTGCAAA | 0.393 ± 0.0071 |
| ATGTCATA | -0.187 ± 0.0068 |
| CCCCTAAG | -0.0688 ± 0.042 |
| CCGACGCA | -0.0454 ± 0.012 |
| AGGTGCGG | 0.434 ± 0.011 |
| AGTGTGAT | 0.463 ± 0.0063 |
| ACGAGGTA | -0.046 ± 0.031 |
| CACCTCAG | 0.42 ± 0.0057 |
| AATGACAC | 0.355 ± 0.0044 |
| CACACATC | 0.381 ± 0.035 |
| CGGCGTGA | 0.327 ± 0.0041 |
| AGGTGATC | 0.219 ± 0.0025 |
| AGTGTCAC | 0.449 ± 0.0029 |
| AAGAGCGT | -0.119 ± 0.04 |
| ACACTTCA | 0.441 ± 0.017 |
| ATGTGTGG | 0.3184 ± 0.0012 |
| GCAGAAAA | -0.0494 ± 0.066 |

| Sequence | PBM E-score of 8-mer |
| --- | --- |
| GGCATTTA | 0.00349 ± 0.0029 |
| ATATGTCG | 0.134 ± 0.029 |
| CGGGCCCG | 0.108 ± 0.013 |
| GTGTTATA | 0.426 ± 0.013 |
| TGACCTAA | -0.228 ± 0.013 |
| AGAGGGTG | 0.383 ± 0.011 |
| AGTGCTGC | 0.0868 ± 0.0037 |
| GGGCCTAA | -0.148 ± 0.024 |
| CTAGGTCA | 0.00648 ± 0.021 |
| GGGCGTAA | 0.118 ± 0.012 |
| GGTGCCAA | 0.454 ± 0.006 |
| GCTCGCAA | 0.242 ± 0.015 |
| ATTTCACG | 0.319 ± 0.026 |
| ATGTTACA | 0.0933 ± 0.047 |
| CAGGTGCA | 0.277 ± 0.021 |
| TGTGATAA | 0.406 ± 0.046 |
| ACGAATGG | 0.0417 ± 0.027 |
| GGGGGTCA | -0.0111 ± 0.17 |
| AGACCTTG | -0.174 ± 0.013 |
| CGATTGCC | -0.0231 ± 0.013 |
| CGCCTGTC | 0.303 ± 0.026 |
| AAAGACCG | -0.149 ± 0.032 |
| ATTAGGGG | -0.208 ± 0.071 |
| TCCATCGA | -0.121 ± 0.022 |
| ATCAGGTC | -0.169 ± 0.12 |

| Sequence | PBM E-score of 8-mer |
| --- | --- |
| AAACACCA | 0.268 ± 0.0077 |
| AATAAGGT | 0.0297 ± 0.12 |
| CCGACATC | -0.0298 ± 0.027 |
| AGTGTTTC | 0.134 ± 0.066 |
| CACACTGA | 0.2581 ± 0.00048 |
| CCTAAAAC | -0.00751 ± 0.035 |
| CTCGATCA | 0.0196 ± 0.0013 |
| ACACTCCT | 0.228 ± 0.019 |
| CTTATGGC | -0.0928 ± 0.041 |
| GTAGGTAA | -0.141 ± 0.024 |
| ATCACAGG | 0.195 ± 0.099 |
| ACCTCACG | 0.269 ± 0.038 |
| GACATCTC | -0.14 ± 0.016 |
| GGTGTGGA | 0.432 ± 0.015 |
| CCTCGGTC | 0.0608 ± 0.12 |
| AACCAGCA | -0.18 ± 0.047 |
| TCGCGCGA | 0.3886 ± 0.0024 |
| TGTCAACA | 0.378 ± 0.0046 |
| AATTCATA | -0.105 ± 0.05 |
| CCTAGCAC | 0.3709 ± 0.0033 |
| CAAATTCG | 0.0471 ± 0.029 |
| AGCCTCCT | -0.194 ± 0.057 |
| CACCAGTA | 0.132 ± 0.018 |
| CTAGGTGC | 0.403 ± 0.008 |
| AGATTTTC | 0.0361 ± 0.063 |

| Sequence | PBM E-score of 8-mer |
| --- | --- |
| GTTAAGCA | 0.0703 ± 0.02 |
| CTAGTCAC | 0.0813 ± 0.05 |
| AGAGAAAG | 0.0684 ± 0.065 |
| TGTGCTAA | 0.346 ± 0.02 |
| CCGACACC | 0.448 ± 0.018 |
| AAACCTAA | -0.0751 ± 0.036 |
| GCAACACA | 0.311 ± 0.0054 |
| CTCAACAC | 0.321 ± 0.029 |
| AAATAGGG | -0.0426 ± 0.12 |
| CACTTGCA | 0.349 ± 0.0093 |
| CCGCTAAC | 0.169 ± 0.038 |
| ACCTGTGA | 0.4002 ± 0.002 |
| GCCGACCC | -0.256 ± 0.038 |
| CGCGCATC | 0.0691 ± 0.012 |
| CGCTTCAG | -0.0405 ± 0.068 |
| AAACCAAG | -0.0652 ± 0.0092 |
| AGAGTGTG | 0.34 ± 0.01 |
| GCCGCTGA | -0.113 ± 0.074 |
| ACACTTCT | 0.4266 ± 0.0042 |
| CGTGTGTC | 0.204 ± 0.018 |
| AGGCGTTA | 0.4486 ± 0.0021 |
| AGTAGAGA | -0.165 ± 0.0094 |
| CCTCTTAG | -0.103 ± 0.0023 |
| AGTATTGG | -0.0858 ± 0.022 |
| CCTTCCAC | 0.0992 ± 0.017 |

| Sequence | PBM E-score of 8-mer |
| --- | --- |
| CTGTAGCA | -0.0144 ± 0.079 |
| GGGTAGGA | -0.205 ± 0.052 |
| GGTCGCAC | 0.373 ± 0.018 |
| TGGTGCAA | 0.192 ± 0.012 |
| GATTTTGC | 0.189 ± 0.061 |
| GCTAACTA | 0.212 ± 0.07 |
| CGCGACAG | 0.308 ± 0.014 |
| ACCTTAAC | 0.0595 ± 0.0064 |
| CCACACCA | 0.29 ± 0.033 |
| CGACCTCG | 0.14 ± 0.074 |
| CCGATCCG | -0.094 ± 0.017 |
| CCCCTCTA | -0.143 ± 0.088 |
| AGTGACAT | 0.309 ± 0.017 |
| CACCTTGA | 0.383 ± 0.017 |
| CCCGACAG | 0.11 ± 0.0062 |
| AGTTCGCC | 0.0555 ± 0.091 |
| TAGTGCGA | 0.4056 ± 0.0024 |
| GAGGTGCA | 0.367 ± 0.0099 |
| AAGGTGTA | 0.404 ± 0.026 |
| CACACAAA | 0.0927 ± 0.064 |
| ATTAGGTC | -0.153 ± 0.013 |
| AGATAGAT | -0.217 ± 0.015 |
| ACTCAGCA | -0.151 ± 0.053 |
| GTCAAAAA | 0.0926 ± 0.056 |
| CAGACAGC | 0.0475 ± 0.042 |

| Sequence | PBM E-score of 8-mer |
| --- | --- |
| ATAACAAA | -0.00818 ± 0.13 |
| CGGTGTTA | 0.37 ± 0.0083 |
| TAGTGTGA | 0.446 ± 0.0044 |
| TCAGTCGA | -0.0383 ± 0.035 |
| GGCTAAAA | -0.22 ± 0.064 |
| ACTGTGAA | 0.378 ± 0.0086 |
| CTGAGAAA | 0.00608 ± 0.019 |
| GGGGTTGA | -0.000915 ± 0.043 |
| GTCGACAC | 0.406 ± 0.013 |
| ACGCTAAT | 0.114 ± 0.018 |
| ATGCTAGA | -0.158 ± 0.055 |
| AGTGTCAG | 0.384 ± 0.017 |
| GATGCGAA | 0.186 ± 0.038 |
| AGTCGCAG | 0.0399 ± 0.06 |
| AATGACAT | -0.101 ± 0.054 |
| AGCCGACA | 0.165 ± 0.007 |
| GCGCTCCC | -0.133 ± 0.028 |
| GGTCACAC | 0.4613 ± 0.0012 |
| CTAGCACA | 0.327 ± 0.024 |
| CTAGGATC | -0.255 ± 0.018 |
| CATTCACG | 0.229 ± 0.041 |
| CTACTCGA | -0.0985 ± 0.018 |
| ACAGCTCA | 0.237 ± 0.0098 |
| GGTTGACA | 0.3518 ± 0.0019 |
| CACGTTGG | 0.261 ± 0.0042 |
